Compound activity deposited in PubChem by several laboratories.
Only some compounds are listed: those with a hit (about 4.3% of all), similar ones and a draw of the others.
Bead autofluor: flagged as autofluorescent in microsphere protease counterscreen | compound autofluorescence counterscreen, microsphere flow cytometry; hits give high values | fluorescence intensity (test concentration not listed) | hit rate 3.1% among 360,000 | AID 624483; in the data active means fluorescence intensity above about 16000; inconclusive means no clear call, values can overlap the other calls
BoNT-A LC inh2: BoNT/A light chain protease inhibitors, primary screen, biochemical, flow cytometry, MLPCN library | AID 588499, 2011 | multiplex microsphere protease substrate cleavage | inhibition, % at 10 µM | hit rate 0.17% among 360,000; further: plate controls were buffer without enzyme for full effect and enzyme alone for no effect
PfHsp40 rescue: rescue of yeast from PfHsp40 toxicity, primary screen, S. cerevisiae, ATP luminescence; S. cerevisiae expressing PfHsp40, growth rescue; growth rescue, % at 12.5 µM; hit rate 0.68% among 340,000; in the data active means growth rescue above about 28%, passing the limit was not always enough; inconclusive means no clear call, values can overlap the other calls;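 further: yeast W303a lacking pdr1 and pdr3 grown in galactose medium; growth measured after three days at 30 °C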
BoNT F protease: BoNT/F light chain protease inhibitors, primary screen, biochemical, flow cytometry, MLPCN library. Botulinum neurotoxin type F light chain protease (Clostridium botulinum). inhibition, % at 10 µM. Multiplex microsphere protease cleavage assay. hit rate 0.22% among 360,000; in the data active means inhibition above about 35%, passing the limit was not always enough; inconclusive means no clear call, values can overlap the other calls; further: plate controls were buffer without enzyme for full effect and enzyme alone for no effect
MazEF act: activators of E. coli MazEF toxin-antitoxin RNase, primary screen, biochemical, fluorescence, uHTS. Endoribonuclease toxin MazF (Escherichia coli (strain K12)), P0AE70. FAM/BHQ RNA-DNA oligo cleavage fluorescence, 5 h. activation, % at 20 µM. hit rate 0.32% among 350,000. AID 504720, 2011; in the data active means activation above about 50%
Anthrax LF prot: Bacillus anthracis LF protease inhibitors, primary screen, biochemical, multiplex microsphere, MLPCN library. Lethal factor (Bacillus anthracis), P15917. multiplex microsphere protease cleavage assay. inhibition, % at 10 µM. hit rate 0.12% among 360,000; further: plate controls were buffer without enzyme for full effect and enzyme alone for no effect
Target sequence (P15917 whole entry, looked up): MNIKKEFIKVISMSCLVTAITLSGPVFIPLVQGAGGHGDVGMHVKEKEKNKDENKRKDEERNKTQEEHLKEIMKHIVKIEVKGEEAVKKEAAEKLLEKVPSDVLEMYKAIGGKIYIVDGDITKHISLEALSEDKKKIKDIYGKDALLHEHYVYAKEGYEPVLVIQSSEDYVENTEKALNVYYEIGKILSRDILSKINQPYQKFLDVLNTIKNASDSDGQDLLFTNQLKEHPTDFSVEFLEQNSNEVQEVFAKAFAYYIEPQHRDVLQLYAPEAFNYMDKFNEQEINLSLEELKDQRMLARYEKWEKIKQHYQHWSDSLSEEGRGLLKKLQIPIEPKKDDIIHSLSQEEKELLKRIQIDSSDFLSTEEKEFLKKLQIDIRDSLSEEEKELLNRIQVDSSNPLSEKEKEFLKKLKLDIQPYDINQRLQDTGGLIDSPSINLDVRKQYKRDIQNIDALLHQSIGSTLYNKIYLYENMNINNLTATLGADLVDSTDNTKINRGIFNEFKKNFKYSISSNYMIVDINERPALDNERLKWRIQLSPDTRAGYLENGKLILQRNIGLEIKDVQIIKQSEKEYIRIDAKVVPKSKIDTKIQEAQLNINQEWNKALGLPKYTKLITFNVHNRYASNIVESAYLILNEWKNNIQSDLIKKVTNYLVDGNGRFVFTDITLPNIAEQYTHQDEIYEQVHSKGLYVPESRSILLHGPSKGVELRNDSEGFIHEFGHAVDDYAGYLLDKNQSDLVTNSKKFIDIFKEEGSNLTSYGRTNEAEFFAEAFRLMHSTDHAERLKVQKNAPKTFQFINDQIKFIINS
An asterisk follows results filed as active; ? = inconclusive; . = not tested or not shown. Unless noted, no stated cut-off is given here; in the data, active means inhibition above about 30%; inconclusive means no clear call, values can overlap the other calls; inactive means below that.

SMILES	Bead autofluor	BoNT-A LC inh2	PfHsp40 rescue	BoNT F protease	MazEF act	Anthrax LF prot
CCCCC(CCC(=O)Nc1nccs1)C(=O)O (stereo not drawn)	20150*	?	0	0	0	-2
O=C(O)C1C2CCC(CC2)C1C(=O)N1CCN(Cc2ccc(F)cc2)CC1 (stereo not drawn)	4327	-3	0	-36	9	-15
COc1cccc(-n2c(CCn3nc(C)c([N+](=O)[O-])c3C)n[nH]c2=S)c1	2079	-1	-1	-8	-18	-1
Cc1ccc(Nc2nc(C)c(CCC(C)C)c(=O)[nH]2)cc1	3586	1	2	-5	1	-2
N#CC1=C(N)Oc2c(c(=O)oc3ccccc23)C1c1ccncc1 (stereo not drawn)	5900	0	-1	-3	1	-4
O=C(COC(=O)c1cn(-c2ccccc2)nc1-c1ccccc1)c1cccc([N+](=O)[O-])c1	16553*	-1	-1	-5	6	-5
O=C(Nc1ccc(F)cc1)c1cccnc1	3033	0	1	19	3	14
CC(=O)c1c(N2CCCCC2)nc(=S)n(Cc2ccccc2)c1C	6242	1	-1	-5	-4	-3
Cc1ccc(Nc2nc(Cl)c(C=O)s2)cc1Cl	7281	0	1	-8	53*	-8
CS(=O)(=O)N(CC(=O)N1CCc2ccccc2C1)c1ccccc1Br	3587	-2	0	0	3	8
O=C(NCc1ccccc1)c1ccc(NC(=O)C2CCCCC2)cc1	3476	0	-1	2	3	-2
COc1ccc(Br)c(C(=O)OCC(=O)N2CCC(Cc3ccccc3)CC2)c1	?	-3	27*	-2	-1	-4
CC(C)=CCc1c(O)cc2c(c1O)C(=O)CC(c1ccccc1)O2 (stereo not drawn)	5590	0	0	-1	16	0
O=C(c1cccs1)N1CCN(Cc2ccccc2)CC1	2040	-1	2	-10	2	1
CCCNC(=O)[C@@H]1CCCN1C(=O)C1CCN(S(=O)(=O)c2ccc(C)cc2)CC1	4676	-2	0	-2	2	2
c1ccc(-c2csc(N3CCOCC3)n2)cc1	6646	-1	0	-6	3	-1
Cc1nn(CC(O)c2ccccc2)c(C)c1Br (stereo not drawn)	21421*	-2	0	0	3	0
Cc1nn(-c2ccccc2)c(C)c1C(=O)OCc1ccc(C#N)cc1	4362	-2	3	?	-15	-3
CCCCN(C(=O)CSc1nc2ccccc2n1CC)C1CCS(=O)(=O)C1 (stereo not drawn)	4057	-1	0	2	1	-4
CCCCN1C[C@H](C)[C@@H](CC(=O)NCc2ccccc2)C1=O	4495	-1	-1	-9	5	-5
Cc1ncc(S(=O)(=O)c2ccccc2)c(-c2ccccc2)n1	3353	0	-1	-2	-4	-5
Oc1ccc(N=Nc2nc(-c3ccccc3)c(-c3ccccc3)[nH]2)cc1	2907	-2	10	-25	126*	-5
Cc1ccc(Nc2ccc(N)cc2S(=O)(=O)O)cc1	3460	-1	8	-9	-2	-8
Cc1[nH]nc(Nc2ccc(C(C)C)cc2)c1[N+](=O)[O-]	5796	0	0	-4	5	-9
CCn1nnc(C(=O)O)c1C(=O)O	16922*	?	-1	-4	6	-5
SMILES	Bead autofluor	BoNT-A LC inh2	PfHsp40 rescue	BoNT F protease	MazEF act	Anthrax LF prot
COc1ccc(CCC2=NCCN2C(CC(C)C)c2nc3ccccc3[nH]2)cc1 (stereo not drawn)	5996	1	.	0	.	-7
O=C(COc1ccc2c3c(c(=O)oc2c1)CCC3)NC(Cc1ccc(Cl)cc1)C(=O)O (stereo not drawn)	4979	0	1	-5	3	-2
CCc1nnc(NC(=O)c2ccc(NC(=O)C(C)C)cc2)s1	4198	0	1	3	6	-6
COc1ccc(N(CC(O)CN2CCCCC2)S(=O)(=O)c2ccc(C)cc2)cc1 (stereo not drawn)	20804*	?	-1	4	0	-13
O=C(/C=C/c1cccc(C(F)(F)F)c1)Nc1cccc(C(F)(F)F)c1	8851	0	83*	-9	2	-2
Cc1ccc(C)c(NC(=S)NNC(=O)c2csc3c2CCC(C)C3)c1 (stereo not drawn)	10543	0	62*	-7	-21	0
COc1ccc(OC)c(C2=NOC(C(=O)N3CCC4(CC3)OCCO4)C2)c1 (stereo not drawn)	11170	-1	0	-4	-4	-3
CCC(=O)N1CCC1(C)C(=O)NCc1ccccc1SC (stereo not drawn)	2986	0	.	-7	.	-5
CCCCn1nc(C(=O)Nc2cc(S(=O)(=O)N(C)C)ccc2C)c2ccccc2c1=O	3584	-1	2	-3	-12	-8
CCOC(=O)C1CCCN(Cc2ccc3c(c2)OCO3)C1 (stereo not drawn)	16327*	0	2	-4	1	-1
CC(C)(C)c1ccc(C(=O)NC(=S)NNC(=O)c2cccs2)cc1	1933	-1	465*	-6	3	-2
Cc1nc(NCc2ccccc2)[nH]c(=O)c1CCC(C)C	24000*	-1	-1	0	6	0
CCCn1c(O)c(N=Nc2ccc3ccccc3n2)c2ccccc21	9515	5	-1	-6	146*	3
Cc1ccc(CNc2ncnc3c2cnn3-c2ccccc2)cc1	16965*	-2	-2	-1	-3	1
Cc1nn(-c2ccc(F)cc2)c2sc(C(=O)N3CCCCCC3)cc12	3283	2	-1	-4	-1	0
Cc1ccc(C(C)NC(=O)c2cc(C)oc2C)cc1 (stereo not drawn)	9624	0	48*	11	0	4
O=C(NC1CCCc2ccccc21)C1CCN(S(=O)(=O)c2ccccc2)CC1 (stereo not drawn)	10345	1	1	1	2	-3
CCOc1ccccc1N=Nc1c(C)[nH]n(C(N)=S)c1=O	3759	3	0	56*	-17	-1
O=C(Nc1cccc2c1CCCC2)c1ccco1	20290*	10	0	5	-1	-4
CCOc1ccc(NC(=O)c2nnn(CC(=O)Nc3ccccc3OC)c2N)cc1	4588	1	1	36*	-1	0
CCOc1ccc2[nH]c(=O)c(C(c3nnnn3C3CCCCC3)N3CCN(C)CC3)cc2c1 (stereo not drawn)	8586	1	-2	3	7	6
Cc1nn(CC(=O)NNC(=O)c2cccc(Br)c2)c(C)c1[N+](=O)[O-]	3980	0	-1	4	-5	0
O=C(NCc1ccco1)c1cnn2cccnc12	4306	0	-2	2	8	-1
